# An excerpt weighted towards active compounds, which were near 11% of everything screened.
# HPGD inh: inhibitors of human 15-hydroxyprostaglandin dehydrogenase (HPGD); P15428; Potency, µM, inactives show at the top dose activity change, negative = inhibition, actives largely listed as inhibitors; purified HPGD, NADH fluorescence kinetic, PGE2 substrate; 150,000 compounds, 4.3% hits; AID 894; note: potency is the fitted concentration of half-maximal effect
#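 20 nM HPGD preincubated 15 min at room temperature with compound in 50 mM Tris-HCl pH 8, 0.01% Tween 20. Started with 1 mM NAD+ and 30 uM prostaglandin E2; NADH fluorescence (360/450 nm) read 5 times over 30-s intervals, last minus first.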
# ALDH1A1 block: ALDH1A1 (human) enzyme inhibition. P00352. Purified ALDH1A1, NADH fluorescence, propionaldehyde substrate. Potency, µM (titrated, usually from 75.3 µM), inactives show at the top dose activity, negative = inhibition, actives largely listed as inhibitors. 220,000 compounds, 7.3% hits. AID 1030;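 note: potency is the fitted concentration of half-maximal effect; plate controls were no enzyme wells and a reference inhibitor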
# Target sequence (P00352 whole entry, looked up): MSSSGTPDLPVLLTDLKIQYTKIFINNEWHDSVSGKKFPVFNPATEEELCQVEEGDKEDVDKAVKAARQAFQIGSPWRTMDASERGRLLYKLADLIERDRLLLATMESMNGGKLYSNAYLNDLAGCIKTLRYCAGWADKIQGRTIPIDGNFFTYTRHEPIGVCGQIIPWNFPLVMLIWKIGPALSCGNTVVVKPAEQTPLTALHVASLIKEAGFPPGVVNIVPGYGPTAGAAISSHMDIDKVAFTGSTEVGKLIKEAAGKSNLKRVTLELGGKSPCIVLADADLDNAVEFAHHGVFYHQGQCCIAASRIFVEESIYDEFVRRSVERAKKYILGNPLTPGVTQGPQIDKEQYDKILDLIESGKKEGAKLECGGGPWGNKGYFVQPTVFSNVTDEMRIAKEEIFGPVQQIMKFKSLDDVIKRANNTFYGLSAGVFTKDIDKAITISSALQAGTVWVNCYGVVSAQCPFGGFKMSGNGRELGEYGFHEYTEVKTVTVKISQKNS
# PNC inhibitor: inhibitors of perinucleolar compartment assembly; activity change (PNC), negative = inhibition, % at 10 µM; PC3M PTB-GFP, PNC prevalence imaging, 16 h; hits give low values; 140,000 compounds, 3.1% hits;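 active = readout at or below -70, meaning at least 70% loss of cells showing the perinucleolar compartment, a nuclear body marking cancer cells; inconclusive = readout between -30 and a set limit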;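 note: plate controls were DMSO wells for no effect and camptothecin positive control wells for full effect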
#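 Compounds are pinned in duplicate onto adhered PC3M cells stably expressing GFP-tagged PTB and incubated 16 h at 37 C. Cells are then fixed, nuclei stained with Hoechst, and PNC-positive cells counted.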
# An asterisk follows results filed as active; ? = inconclusive; nt = not tested or not shown; ! = not confirmed by another sample; [ ] = dose if it differs, or a comment. Unless noted, calls come from the whole dose curve; as a rule, active = well fitted inhibition curve with a large enough effect (not every such curve was filed as active); inconclusive = small, poorly fitted or top-dose-only effect, or another doubt; inactive = no such curve, though single readings can be large or run the other way. Unless noted, % is set by controls: 0 for no effect and ±100 for the full control effect.
SMILES,HPGD inh,ALDH1A1 block,PNC inhibitor
COc1cc2[nH]cc(C(=O)NCCc3ccccc3)c(=O)c2cc1OC,?,?,-100*
CCCCNC(=O)CS(=O)Cc1nc(-c2cccs2)oc1C (configuration not stated),-12%,-13%,-6
Cc1cc(C)cc(C(=O)NCC(=O)OCC(=O)NCC(F)(F)F)c1,nt,11%,nt
CN1C(=O)/C(=C/c2ccc(O)c([N+](=O)[O-])c2)NC1=S,nt,11µM*,nt
CCN1CCN(c2ccc([N+](=O)[O-])c(Sc3nc4ccccc4[nH]3)c2)CC1,nt,3%,?
CCOC(=O)c1c(N)sc2c1CCC1C(=O)N(C3CCCCC3)C(=O)C21 (configuration not stated),?,13µM*,-6
O=C1CCCC=C1[C@@H](O)COCc1ccccc1,nt,-7%[13.5 µM],nt
COc1ccccc1N(CC(=O)N/N=C/c1ccc(OCC(=O)NCc2ccco2)cc1)S(=O)(=O)c1ccc(C)cc1,16µM*,-10%,30
CCOc1ccccc1OC(=O)c1cc2ccccc2oc1=O,nt,7%,nt
CN1CCN(CC(=O)N2c3ccccc3Sc3cc4ccccc4cc32)CC1,0%,-1%[13.5 µM],nt
C/C(O)=C(\C#N)c1nnc2n1CCCCC2,-14%,?,30
Cc1cc(C(=O)N2CCCC(C(=O)c3cccc(C(F)(F)F)c3)C2)nc(C)n1 (configuration not stated),nt,-2%,nt
O=C(Nc1ccc(Cl)cc1)OCCN1CCN(Cc2ccccc2)CCC1=O,-6%,5%,nt
C/C(CC(=O)NC(C)(C)C)=N\NC(=O)COc1ccc(C)cc1Br,nt,14µM*,nt
O=C(/C=C/c1ccc[nH]1)c1ccccc1,nt,-3%,nt
CC(C)Cn1c(=O)c(C(=O)N/N=C/c2cccc(F)c2)c(O)c2ccccc21,-12%,7%,44
COc1ccc(NC(=S)NC(NC(=O)c2cccc(C)c2)C(Cl)(Cl)Cl)c([N+](=O)[O-])c1 (configuration not stated),-23%,?,25
COc1ccc(CNC(=O)CSCc2cnn(-c3ccccc3)c2-n2cccc2)cc1,-11%,?,16
CN(C)[C@H]1C(=O)C(C(=O)NCN2CCCC2)=C(O)[C@]2(O)C(=O)C3=C(O)c4c(O)cccc4[C@@](C)(O)[C@H]3C[C@@H]12,-20%,-2%[20.9 µM],nt
CCn1c(C)nc2cc(C(=O)NNC(=O)c3ccc(Cl)nc3)ccc21,nt,9%,nt
CC(C)(C)NCc1cc2ccccc2[nH]c1=O,?,20µM*,-11
CCN1C(=O)/C(=C/c2cccs2)SC1=Nc1ccc(OC)cc1,-3%,-3%,22
COc1ccccc1/C(C)=N/NC(=S)NCc1ccccc1,nt,11%,nt
CC(=O)N1CCC2(CC1)CCN(C(=O)Nc1cccc(F)c1)CC2,-9%,13µM*,nt
S=C(NCc1ccc(Cl)cc1)Nc1ccccc1,18µM*,-6%,-2
SMILES,HPGD inh,ALDH1A1 block,PNC inhibitor
CCC(C)(C)n1nnnc1C(c1ccncc1)N1CCC(C)CC1 (configuration not stated),3%,9%,-119*
Cc1c(NC(=O)c2ccc3ncccc3c2)c(=O)n(-c2ccccc2)n1C,-8%,6%,0
Cc1cc(F)c(Nc2ncnc3cc(OCc4ccccc4)ccc23)cc1O,-20%,-12%,nt
O=C(CSCc1ccccc1)NCc1ccc2c(c1)OCO2,20µM*,?,32
Cc1nn(-c2ccccc2)c(N2CCCC2)c1/C=N/NC(=O)c1ccccc1O,?,?,-104*
O=C1N/C(=C/c2ccc(N3CCOCC3)o2)C(=O)N1c1cccc(Cl)c1,nt,18µM*,nt
COc1ccc(CC(=O)N2CCCC(C)C2)cc1 (configuration not stated),28µM*,-9%,2
Cc1nc2c(=O)[nH]c3ccccc3c2o1,nt,2%,nt
CC(C)CNC(=O)/C=C/c1cccs1,?,6%,-3
CC(C)Cc1nccs1,-11%,-3%,nt
Nc1nc(CN2CCCCCC2)nc(Nc2ccccc2)n1,-16%,-13%,?
O=C(N/C=C/c1ccccc1)Nc1ccc(Cl)cc1,-15%,?,17
CCOc1ccc(-n2c(C)cc(C(=O)CCl)c2C)cc1,nt,0.11µM*,nt
COC(=O)NC1(C(F)(F)F)C(=O)NC(C)=C1C(=O)OC (configuration not stated),3%,13%,-107*
COc1ccccc1C1CC(=O)Oc2cc3c(cc21)OCO3 (configuration not stated),-18%,?,nt
O=C(NC12CC3CC(CC(C3)C1)C2)c1ccc(-c2cccc(Cl)c2)o1,-27%,?,-28
O=P(O)(CCP(=O)(O)c1ccccc1)c1ccccc1,-4%,-2%[13.5 µM],nt
COc1cccc2c1[C@H](CO)N1[C@H](C#N)[C@@H]3C[C@H](C(=O)O)[C@@H]([C@@H]1C2)N3C,-2%,6%[13.5 µM],nt
CCCC(=O)OCC(=O)Nc1cc(C(C)(C)C)nn1-c1ccccc1,?,-2%,4
Cc1nnc(NC(=O)c2ccc3ccccc3n2)s1,nt,-4%,nt
CC(C)c1ccc(O)c(O)c(=O)c1 (tested in a mixture with another compound),-8%,-5%[13.5 µM],nt
CCCC(=O)Nc1ccc(NC(=S)NC(=O)c2cccs2)cc1,nt,-8%,nt
CCN=C1S/C(=C\c2ccc(OC)c(OCC)c2)C(=O)N1CC,-6%,-13%,34
CC(C)(C)c1ccc2c(c1)N(CC(=O)O)C(=O)CO2,-4%,3.2µM*,8
COc1cc([N+](=O)[O-])cc(/C=N/N(CCC#N)C(C)=O)c1O,nt,10µM*,nt
SMILES,HPGD inh,ALDH1A1 block,PNC inhibitor
O=c1oc2ccccc2c(NCc2ccccc2)c1[N+](=O)[O-],25µM*,11µM*,?
CC1CCCN(C(=S)SCC(=O)c2cc(Br)cc(Br)c2O)C1 (configuration not stated),nt,25µM*,nt
CCn1c2ccccc2c2nnc(NCCCO)nc21,-10%,2%[13.5 µM],nt
COC(=O)c1ccc(=O)n(Cc2ccco2)c1,-7%,-13%,?
O=C(Cc1ccc2c(c1)CCCC2)Nc1ccc2ccccc2c1,?,22µM*,?
COc1ccc(CNC(=O)CN(C(=O)CCC(=O)Nc2ccccn2)c2ccccc2OC)cc1,nt,?,5
CC(C)[C@H](NC(=O)c1ccccc1)C(=O)OCC(=O)c1ccc2c(c1)NC(=O)CO2,-24%,1.1µM*,2
COc1cc(C(=O)NNC(=S)Nc2ccc(S(N)(=O)=O)cc2)cc(OC)c1OC,nt,10µM*,nt
Cc1ccc(C(C)(C)C)cc1,-8%,12%,nt
Clc1ccccc1C1=CC(c2ccco2)n2nnnc2N1 (configuration not stated),nt,13µM*,nt
Cc1ccc(C(=O)CCC2CCCCC2=O)cc1 (configuration not stated),-29%,-9%,?
O=C(c1cc2nc(-c3ccco3)cc(C(F)(F)F)n2n1)N1CCCCCC1,?,?,3
CCc1ccc2[nH]c(=O)c(CN(Cc3ccccc3)C(=O)Nc3ccccc3OC)cc2c1,-10%,-6%,5
Clc1ccc(OCc2nc(-c3ccncc3)no2)c(Br)c1,18µM*,-5%,19
COc1ccc(C/C(N)=N/OC(C)=O)cc1OC,0%,10%,?
O=C(NC(Cc1cc(=O)[nH]c2ccccc12)C(=O)O)c1ccc(Cl)cc1 (configuration not stated),-29%,-7%,nt
CCOc1ccc2nc(NC(=O)CS(=O)(=O)c3ccc(C)cc3)sc2c1,-17%,25µM*,-8
Cc1ccc(N2C(=O)C3C(C2=O)N2CCCN2C3c2ccccc2)cc1C (configuration not stated),nt,-4%,nt
